p97 ATPase inh = human p97 ATPase inhibition; recombinant p97 ATPase, Kinase-Glo ATP luminescence, 3 h; AID 1481; inhibition, % at 8 µM; hit rate 0.42% among 220,000; in the data active = inhibition above about 15%;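 note: 0% = DMSO vehicle and 100% = wells lacking enzyme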
TbHK1 inh = T. brucei hexokinase 1 inhibition | recombinant TbHK1, G6PDH-coupled NADH A340 | inhibition, % at 10 µM | hit rate 0.11% among 220,000 | AID 1430;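 active = inhibition of 50% or more in the single-dose primary screen; inactive = inhibition below 50%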
Furin inh = inhibitors of human furin | P09958 | purified furin, fluorogenic substrate cleavage | inhibition, % at 20 µM or 30 µM | hit rate 0.061% among 220,000; in the data active = inhibition above about 25%
Target sequence (P09958 108-714 limits assumed): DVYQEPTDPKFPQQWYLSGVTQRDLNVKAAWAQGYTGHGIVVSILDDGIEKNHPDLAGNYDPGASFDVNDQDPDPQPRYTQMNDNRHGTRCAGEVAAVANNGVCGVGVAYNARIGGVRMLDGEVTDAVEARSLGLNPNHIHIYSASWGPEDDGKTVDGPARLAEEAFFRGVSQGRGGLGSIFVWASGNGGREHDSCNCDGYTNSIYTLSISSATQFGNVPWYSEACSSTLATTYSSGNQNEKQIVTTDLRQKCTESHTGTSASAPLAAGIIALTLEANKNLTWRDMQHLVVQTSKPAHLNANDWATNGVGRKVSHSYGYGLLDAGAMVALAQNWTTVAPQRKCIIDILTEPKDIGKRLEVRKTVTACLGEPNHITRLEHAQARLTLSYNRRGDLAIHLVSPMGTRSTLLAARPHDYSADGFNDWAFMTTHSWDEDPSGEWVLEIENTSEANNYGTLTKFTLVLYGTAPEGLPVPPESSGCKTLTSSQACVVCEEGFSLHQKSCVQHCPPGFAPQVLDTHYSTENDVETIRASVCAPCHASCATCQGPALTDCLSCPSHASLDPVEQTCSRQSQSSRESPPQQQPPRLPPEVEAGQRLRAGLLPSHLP
DTT redox prof = compounds producing H2O2 with reducing agent – biochemical, NIH compound library profiling, artefact control for MLSCN library redox annotation, primary screen; hit rate 0.03% among 200,000; activation, % at 10 µM; DTT-dependent redox cycling H2O2, phenol red/HRP absorbance; 100% = 100 µM peroxide control, 0% = buffer;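 active = activation of at least 50% relative to the plate's high and low controls in the primary single-dose screen; inactive = activation below 50%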;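 note: compound incubated with DTT at 0.8 mM final as the reducing agent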
HMGR II inh = blocks class II HMG-CoA reductase of Enterococcus faecalis; purified E. faecalis HMGR, NADPH absorbance 340 nm kinetic; inhibition, % at 10 µM; hit rate 0.41% among 190,000;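 active = inhibition above a set limit, the median over all tested compounds plus 3 SD, cut at about 9.5% in these data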;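 note: enzyme runs in reverse so mevalonate oxidation gives rising NADPH absorbance; 0% = complete reaction with DMSO and 100% = background rate lacking mevalonate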
pCIP destab = p/CIP protein destabilization; hit rate 0.01% among 290,000; decrease of EGFP signal, % at 10 µM; AID 1984; Q05BA5; F442A p/CIP-EGFP cells, EGFP fluorescence, 16 h;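 active = EGFP signal decrease of at least 30% at 10 µM or well 3 SD below plate mean, unless failing retest; inactive = the rest, including hits failing retest or dose response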
DTT redox conf = confirmation of DTT-dependent redox cycling H2O2 generators; phenol red-HRP absorbance; hit rate 40% among 60; EC50, µM; shares compounds with DTT redox prof; AID 1234;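 active = EC50 under a set limit for hydrogen peroxide production with the reducing agent DTT present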
* marks the source's active call; other numbers are inactive results; . = no result given. Rows were chosen to be rich in hits. Some 0.74% of all compounds tested hit in one or more screens of this group.

SMILES | p97 ATPase inh | TbHK1 inh | Furin inh | DTT redox prof | HMGR II inh | pCIP destab | others
CCOc1ccc(-c2[nH]ncc2Oc2ccccc2OCC)c(O)c1 | -7.0 | 14.8 | 5.1 | 0.0 | 24.5* | -2.2
Nc1nonc1-n1nncc1-c1ccccc1 | -7.5 | -3.8 | -19.0 | -0.5 | 11.2* | 1.1
Cc1ccc(S(=O)(=O)/C(C#N)=C/c2c(N3CCC(C(N)=O)CC3)nc3ccccn3c2=O)cc1 | 6.2 | -11.7 | -2.4 | -6.2 | 11.2* | -16.1
O=C(O)CCn1c(SCc2cccc3ccccc23)nc2ccccc21 | -7.1 | 1.8 | -1.4 | 6.7 | -9.1 | 3.5
O=C(NCc1nc(-c2ccc(Cl)cc2)no1)c1ccc2c(c1)OCO2 | . | . | . | . | . | -8.5
CC(=O)Nc1ccc(Cc2nc3ccccc3[nH]2)cc1 | 6.5 | 0.7 | -32.4 | -0.4 | 16.1* | 0.0
CCC1(C)Cc2c(C#N)c(N)n(-c3ccccc3)c(=S)c2CO1 (stereo not drawn) | 6.1 | -2.8 | -22.6 | -0.5 | -1.1 | -12.5
CC(/C=N/NC(=O)c1ccc(Cn2cc([N+](=O)[O-])cn2)o1)=C\c1ccccc1 | . | . | . | . | . | -28.1
O=[N+]([O-])c1ccccc1-c1ccc(/C=N/n2cnnc2)o1 | 1.5 | -34.3 | -6.8 | -7.7 | 2.1 | -2.1
CCN(CC)S(=O)(=O)c1cccc(NC(=O)c2cc(-c3cccs3)nn2-c2ccccc2)c1 | -1.4 | 21.6 | -23.7 | 0.8 | 1.2 | -6.4
COCCCN(C(=O)CC1OC(=O)c2ccccc21)c1c(N)n(Cc2ccccc2)c(=O)[nH]c1=O (stereo not drawn) | . | . | . | . | . | 3.5
COc1ccc(C(C(=O)NCC2CCCO2)N(C(=O)c2snc(C(N)=O)c2N)c2ccccc2C)cc1OC (stereo not drawn) | . | . | . | . | . | -11.9
O=C(O)c1ccc(-c2nc(-c3ccccc3)c(-c3cccs3)[nH]2)cc1 | 6.0 | -37.2 | -40.2 | . | . | 0.2
COC(=O)C1C(=O)/C(=C/N(C)C)C(=O)CC1(C)C (stereo not drawn) | 3.1 | 2.4 | 37.7* | -0.1 | 2.3 | 7.4
Fc1ccc(-c2csc3[n+]2CCS3)cc1 | 4.0 | -0.3 | -1.5 | 1.4 | 16.7* | 3.5
O=C(C1Cc2ccccc2CN1S(=O)(=O)c1cccs1)N1CCCCC1 (stereo not drawn) | 4.4 | 2.3 | 28.1* | 2.2 | -2.9 | -4.8
CC(NC(=O)COC(=O)c1ccc([N+](=O)[O-])s1)c1ccccc1 (stereo not drawn) | 5.9 | -3.8 | -7.7 | 113.7* | -9.2 | -9.5 | DTT redox conf=>50
O=C(O)c1ccccc1CSc1nc2ccccc2n1Cc1ccccc1C(=O)O | 1.1 | -9.3 | -11.9 | 1.2 | 11.4* | 9.5
COc1ccc(S(=O)(=O)N(NC2=NS(=O)(=O)c3ccccc32)C(=O)C(C)C)cc1 | 4.0 | 4.2 | -40.2 | 0.0 | 10.6* | -7.5
CCNC(=O)C1CC(=O)N(Cc2ccc3c(c2)OCO3)C(=Nc2ccc(F)cc2)S1 (stereo not drawn) | 4.3 | -1.4 | 32.2* | -0.2 | -5.1 | 2.0
O=C(Nc1cccc(C(F)(F)F)c1)c1cccc(NS(=O)(=O)c2ccc(Br)c(C(=O)O)c2)c1 | 7.0 | -0.6 | -31.0 | -0.7 | 10.0* | -2.0
CCC(C)(C)NC(=O)C(C(C)C)N(CC1CCCO1)C(=O)CNS(=O)(=O)c1ccccc1 (stereo not drawn) | . | . | . | . | . | -8.5
O=C(O)c1cc(-c2ccc(N3CCOCC3)cc2)nn1-c1ccccc1Cl | 6.6 | -5.1 | -28.9 | 0.0 | 20.8* | 7.5
NCCSC1CC(=O)N(Cc2ccc(F)cc2)C1=O (stereo not drawn) | 4.3 | 3.6 | -24.2 | 3.4 | 10.3* | -16.6
S=C(Nc1ccc(Cl)c(Cl)c1)NC1CCCCC1 | 2.3 | -6.8 | -9.0 | -4.2 | -2.4 | 2.8
SMILES | p97 ATPase inh | TbHK1 inh | Furin inh | DTT redox prof | HMGR II inh | pCIP destab | others
COc1ccccc1CC(NC(C)=O)C(=O)NC1CCN(S(=O)(=O)c2ccccc2)CC1 (stereo not drawn) | . | . | . | . | . | -5.8
Cc1ccccc1Nc1nc(N)nc(CN2CCN(Cc3ccc4c(c3)OCO4)CC2)n1 | 3.4 | 2.3 | -24.6 | 4.9 | 16.6* | -15.0
Cc1ccc(NC(=O)CS(=O)CC(=O)N(CC(=O)NC(C)(C)C)c2cccc(C)c2C)cc1 (stereo not drawn) | . | . | . | . | . | -8.1
c1ccc(Cc2nc3ccccc3[nH]2)cc1 | . | . | . | . | . | -3.3
N/C(=N\OC(=O)CN1C(=O)c2ccccc2C1=O)c1ccc(Br)cc1 | 2.5 | -7.7 | -27.4 | 0.2 | 13.4* | -3.3
O=C(c1cccs1)N(c1ccc(F)cc1)C1C=CS(=O)(=O)C1 (stereo not drawn) | 5.5 | 3.0 | -28.1 | -2.1 | 16.9* | -1.6
Cc1ccc(S(=O)(=O)c2c(N)n(CCCO)c3nc4ccccc4nc23)cc1 | -1.3 | -21.5 | -14.4 | 0.4 | -5.5 | 8.1
CC1CCCN(C(=O)C2CCN(CC(C)c3ccccc3)CC2)C1 (stereo not drawn) | 0.2 | 2.4 | 15.7 | 0.8 | 14.7* | -4.9
CCSc1nnc(NC(=O)CN2C(=O)C3CC=CCC3C2=O)s1 (stereo not drawn) | 0.1 | -0.9 | -20.6 | -0.3 | 14.1* | -4.0
CCN(CCO)c1ncnc2c1sc1nc(CC(C)C)c3c(c12)CC(C)(C)OC3 | -5.5 | -18.6 | -10.5 | -4.1 | 9.7* | -8.7
N#C/C(=C/c1ccc(Br)o1)C(N)=O | 3.0 | -43.7 | -4.7 | 0.9 | -4.5 | -0.6
COc1cc(C2NC(=O)NC(c3ccccc3)=C2C(C)=O)cc(Cl)c1OCC(=O)O (stereo not drawn) | 4.8 | -7.1 | -19.8 | 0.0 | 13.6* | -0.1
O=C(Nc1ccc(N2CCOCC2)cc1)Nc1ccc2nc(-c3ccco3)c(-c3ccco3)nc2c1 | 2.9 | -18.8 | -6.7 | 0.9 | -7.2 | -16.0
S=c1[nH]nc(-c2ccccc2)n1/N=C/C=C/c1ccco1 | 6.7 | -44.3 | 5.7 | 0.1 | -7.7 | -13.2
CCC(C)NC(=O)c1oc2ccc(S(=O)(=O)N3CCC4(CC3)OCCO4)cc2c1C (stereo not drawn) | . | . | . | . | . | -18.9
CC1CCN(c2cc(N)c(Cl)cc2[N+](=O)[O-])CC1 | -3.2 | -21.3 | -4.5 | -3.5 | 15.8* | -0.7
Cc1cccc(NC(=O)CC2C(=O)NCCN2C(=O)Nc2ccc(Cl)cc2)c1 (stereo not drawn) | . | . | . | . | . | -16.7
COc1cc(C(=O)NCCC(=O)NCc2c(F)cc(F)cc2F)cc(OC)c1OC | . | . | . | . | . | -11.1
Cc1ccc(C(=O)NC2(C(Cl)Cl)N=C(c3ccccc3)N=C2N)cc1 (stereo not drawn) | 3.6 | -8.3 | -20.0 | -1.9 | 9.7* | 10.0
CCn1c(SCC(=O)N2CCCc3ccccc32)nnc1-c1c[nH]c2ccccc12 | 2.2 | 2.5 | -20.9 | 0.7 | -2.1 | -8.6
O=c1oc2c(O)c(O)cc3c(=O)oc4c(O)c(O)cc1c4c23 | 12.2 | 66.3* | -5.9 | 0.5 | 23.6* | -5.5
Cc1[nH][nH]c(=O)c1C(c1ccc(-c2ccc(Cl)cc2Cl)o1)c1c(C)[nH][nH]c1=O | 20.2* | -0.6 | -14.0 | 0.0 | 10.5* | -16.3
O=C(CNC(=O)c1ccco1)N/N=C/c1c[nH]c2ccccc12 | 5.0 | -5.7 | -13.7 | 0.0 | 9.7* | 16.0

Compound activity as filed in PubChem BioAssay.
